In the library only some 8% were active in any assay of this set; here they are far more common.
Lassa entry: Lassa virus entry inhibition; Lassa virus pseudotyped entry inhibition, cell-based qHTS; Potency, µM (doses to about 49.2 µM), hits mostly inhibitors; 18,000 tested, 4.1% active
MARV entry inh: inhibitors of Marburg virus binding or entry into cells; Potency, µM (series often up to 49.2 µM), usual class: inhibitors; 18,000 tested, 6.5% active; AID 720532; Marburg virus pseudotype entry/binding inhibition, cell-based
Of the large screens only hits and unclear results are named; the others gave an inactive call; ! = not confirmed by another sample. Calls come from the whole dose curve; tested in HEK293 cells.

C=C(C)CO[C@H]1C=C[C@@H](c2ccccc2)O[C@H]1CO	none
C[n+]1cc2c3c(ccc2c2ccc4cc5c(cc4c21)OCO5)OCO3	Lassa entry 20µM, MARV entry inh 6.3µM
COC(=O)C1=C2CCCO[C@H]2[C@@H]2[C@@H](C)[C@H](OC)c3ccccc3[C@@H]12	none
N[C@H](C(=O)O)[C@@H](O)c1ccc(O)c(O)c1	Lassa entry inconclusive, MARV entry inh 1.3µM
O=S1(=O)C=CCN1	none
Cc1cccc(CNc2nc(-c3ccoc3)nc3ccccc23)c1	none
c1ccc(CCNc2nc(-c3ccccc3)cs2)cc1	Lassa entry 16µM, MARV entry inh inconclusive
CN(C)C(=O)C(CCN1CCC(O)(c2ccc(Cl)cc2)CC1)(c1ccccc1)c1ccccc1	Lassa entry 25µM!, MARV entry inh 6.3µM
O=C1NC(=S)NC(=O)C1C(=O)Nc1ccccc1	none
O=C(Nc1ccc(O)c2c(=O)cc(-c3ccccc3Cl)oc12)c1ccc(Cl)cc1Cl	none
C=C1[C@@H]2CCN3C(=O)N[C@@H](c4ccccc4)[C@@]1(C(=O)OCC)C23 (some centres not stated)	MARV entry inh inconclusive
COc1cc(=O)n2c(c1C(=O)NCc1ccco1)CCN(Cc1ccc(F)cc1Cl)CC2	none
CCCCCCN1C[C@@H](O)[C@H](n2cc(COC(=O)c3ccccc3)nn2)C[C@H]1c1ccccc1	none
CCCC[C@]12Cc3cc(C#N)ccc3[C@H](O1)c1c(cc(C)n(Cc3ccccc3)c1=O)O2	none
O=C(OCc1cn([C@H]2CN(C(=O)C3CCCCC3)[C@@H](c3ccc(Cl)cc3)C[C@H]2O)nn1)c1ccccc1	none
Nc1nc(-c2nn(Cc3ccccc3F)c3ncccc23)ncc1C1CC1	Lassa entry 0.891µM, MARV entry inh 0.562µM
CCCCCCCc1cc2ccccc2c2c(C=O)c(CCCC)c(C(=O)OC)n12	MARV entry inh inconclusive
CN1CCN(CCCN2c3ccccc3Sc3ccc(S(=O)(=O)N(C)C)cc32)CC1	MARV entry inh inconclusive
CS(=O)(=O)CCNCc1nc(-c2ccc3ncnc(Nc4ccc(F)c(Cl)c4)c3c2)cs1	MARV entry inh inconclusive
CC(=O)c1ccc2c(c1)N(CCCN1CCC(CCO)CC1)c1ccccc1S2	MARV entry inh 11µM
COCCNc1cc(-c2ccccc2CN(C)C)ncn1	none
COC(=O)C1=C(C)N(Cc2ccccc2)C(=O)NC1CCc1ccccc1 (configuration not stated)	none
O=S1(=O)c2ccc(Br)cc2O[C@H]2CCN1C2	none
CC(=O)Oc1cccc(O)c1	none
O=C(O)P(=O)(O)O	none
CNCC/C=C/c1cccnc1	none
COC(=O)C1=C(C(=O)OC)[C@@H]2N(C)c3ccccc3[C@@]23CCC(=O)N(CC(C)C)C3=N1	none
COc1ccc2c3c(c(=O)oc2c1)[C@H]1O[C@](CCCCN2C(=O)c4ccccc4C2=O)(Cc2cc(OC)c(OC)cc21)O3	MARV entry inh inconclusive
CN1CC(O)C2=CC(=O)C(=O)C=C21 (configuration not stated)	MARV entry inh 8.91µM
CC#CCN1c2ccccc2[C@]23CCC(=O)N(Cc4ccco4)C2=NC(C(=O)OC)=C(C(=O)OC)[C@H]13	MARV entry inh inconclusive
COc1ccc(-c2ccccc2[C@H]2[C@@H]3C=CC[C@@H](C)[C@@H]3C(=O)N2Cc2ccccc2)cc1	Lassa entry inconclusive, MARV entry inh 14µM
NCCc1ccc(O)cc1	Lassa entry inconclusive
C=C(C)CCCN1C=C(C(=O)OCC)C(c2ccccc2)NC1=O (configuration not stated)	none (no result: Lassa entry)
CCC1=CC2CN3CCc4c([nH]c5ccccc45)[C@@](C(=O)OC)(C2)[C@@H]13	Lassa entry inconclusive, MARV entry inh 7.94µM
CCCCC/C=C\C/C=C\C/C=C\C/C=C\CCCC(=O)NCCO	none
C[C@@H]1CC2=CCCC2[C@]2(O1)C(=O)N(Cc1ccc(F)cc1)c1cccc(Br)c12 (some centres not stated)	none
C=C(CCN1C=C(C(C)=O)C(c2ccccc2)NC1=O)c1ccc(OC)cc1 (configuration not stated)	none
CCn1c(-c2nonc2N)nc2cncc(C(=O)N3CCNCC3)c21	none
O=C1c2ccccc2C(=O)c2ccccc21	none
COC(=O)/C=C\C(=O)N[C@@H]1CC[C@@]2(O)[C@H]3Cc4ccc(O)c5c4[C@@]2(CCN3CC2CC2)[C@@H]1O5	Lassa entry inconclusive, MARV entry inh 28µM
Nc1nc(N)c2nc(CNc3ccc(C(=O)N[C@@H](CCC(=O)O)C(=O)O)cc3)cnc2n1	none
COc1cc([C@@H]2c3cc4c(cc3[C@@H](OC3OC5COC(C)OC5C(O)C3O)[C@H]3COC(=O)[C@H]23)OCO4)cc(OC)c1O (some centres not stated)	Lassa entry 7.94µM, MARV entry inh inconclusive
C[C@@H]1O[C@@H](OC2CC(O)C3(CO)C4C(CCC3(O)C2)C2(O)CCC(C3=CC(=O)OC3)C2(C)C[C@H]4O)[C@H](O)[C@H](O)[C@H]1O (some centres not stated)	Lassa entry 0.178µM, MARV entry inh 0.224µM
CCCC[C@H]1CN2[C@H](c3ccc(Br)cc3)[C@H](C)CC[C@H]2C(=O)O1	none
COC(=O)[C@@]1(C=C2c3ccccc3[C@@H](OC)[C@@H]2C)[C@@H]2Oc3ccccc3[C@@H]21	none (no result: Lassa entry)
CC[C@@H]1CN2CCc3cc(OC)c(OC)cc3[C@@H]2C[C@@H]1C[C@H]1NCCc2cc(OC)c(OC)cc21	Lassa entry 5.62e-05µM, MARV entry inh inconclusive
CCOC(=O)C1=C[C@@]2(CC)CCCN3CCc4c(n1c1ccccc41)C32 (some centres not stated)	MARV entry inh 10µM
COc1cccc(-c2nc3cc4c(cc3cc2CN(C(=O)c2cccs2)C2CC2)CCC4)c1OC	Lassa entry 13µM, MARV entry inh inconclusive
CN1c2ccccc2[C@@]2(O)C(=O)[C@@]1(C)[C@@H]1CCC=C[C@H]12	none
O=S(=O)(O)c1ccc2nc(-c3ccccc3)[nH]c2c1	Lassa entry inconclusive
C[C@H]1[C@H](O)[C@@H](N=[N+]=[N-])CCO[C@H]1c1ccccc1	none
COc1ccccc1C(=O)N(Cc1cc2cc3c(cc2nc1N(C)C)OCO3)CC1CCCO1 (configuration not stated)	Lassa entry 11µM, MARV entry inh 13µM
CC/C(=C(/c1ccccc1)c1ccc(OCCN(C)C)cc1)c1ccccc1	MARV entry inh 3.16µM (no result: Lassa entry)
C[C@]12CC[C@H]3[C@@H](CC=C4C[C@@H](O)CC[C@@]43C)[C@@H]1CC[C@@H]2O	none
O=C(c1ccc(OCCN2CCCCC2)cc1)c1c(-c2ccc(O)cc2)sc2cc(O)ccc12	Lassa entry 31.6µM!, MARV entry inh 14.1µM
